TGFb SMAD3 inh – inhibitors of TGF-b signaling | HepG2 CAGA-GFP TGF-b/SMAD3 reporter, GFP fluorescence, 18 h; TGF-beta stimulated, 500 pg/mL final | Potency, µM (highest dose often 46.1 µM), inactives show top-dose activity, negative = inhibition, hits mostly inhibitors | AID 588855 | 410,000 tested, 1.2% active; also: % is scaled to controls: 0 for no effect and ±100 for the full control effect; nearly all actives have a fitted effect of over 65% in size
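Read-out: total well GFP (ex488/em500-530) summed from mean per-cell fluorescence. Cells: HEPG2 CAGA-GFP, 1% FBS DMEM, 18 h at 37 degrees C with 500 pg/mL final TGF-beta. Unstimulated wells served as the full-inhibition control; stimulated DMSO wells = 0%.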
ATXN viability – reduces viability in counter-screen for ATXN expression inhibitors | Potency, µM (titrated, usually from 56.7 µM), most hits filed as cytotoxic | 400,000 tested, 0.49% active | AID 651635 | S2 cells (HEK-293 line with an ATXN2-luciferase reporter) viability, CellTiter-Fluor protease fluorescence, 24 h; also: nearly all actives have a fitted effect of over 40% in size
HepG2 viability – counter-screen for TGF-b inhibitors: cytotoxicity in HepG2 cells; Potency, µM (top dose mostly 46.1 µM), without a hit: at the highest dose activity change, negative = cytotoxicity, most hits filed as cytotoxic; AID 588856; 410,000 tested, 0.76% active; HepG2 CAGA-GFP viability, ATP luminescence, 18 h
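HepG2 CAGA-GFP cells (1000/well, DMEM with 1% FBS) received compound, then TGF-beta at 500 pg/mL final, and were incubated 18 hours at 37 degrees C. Viability was read by CellTiter-Glo luminescence. Media-only wells were set as complete cell-killing and DMSO as no toxicity.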
KB-3-1 cytotox – kills parental KB-3-1 adenocarcinoma cells | KB-3-1 viability, CellTiter-Glo ATP luminescence, 72 h | Potency, µM (top dose mostly 46.1 µM), actives largely listed as cytotoxic | 400,000 tested, 1.4% active | AID 1347075; also: % is scaled to controls: 0 for no effect and ±100 for the full control effect; nearly all actives have a fitted effect of over 60% in size
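Luminescent ATP read-out (CellTiter-Glo) measures survival of drug-naive KB-3-1 cells after 72 h compound exposure at 37 °C. Titration series was screened from lowest to highest concentration, with DMSO vehicle plates as background controls.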
ATXN2 expr inh – reduces ATXN2 reporter expression in HEK-293 cells. HEK-293 ATXN2-luciferase reporter, luminescence, 24 h. Potency, µM (titrated, usually from 57 µM), inactives show at the highest dose activity change, negative = inhibition, most hits filed as inhibitors. 360,000 tested, 0.72% active. AID 1745845; also: % is scaled to controls: 0 for no effect and ±100 for the full control effect; nearly all actives have a fitted effect of over 55% in size
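qHTS (up to 57 uM final) was run with 24 h compound exposure of reporter cells at 37 °C. Each well was multiplexed: SteadyGlo luminescence measured ATXN2-luciferase expression after a fluorogenic Gly-Phe-AFC viability readout (25 uM final).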
KB-V1 MDR tox – KB-V1 MDR subline cytotoxicity | KB-V1 MDR cells viability, CellTiter-Glo, 72 h | Potency, µM (highest dose often 46.1 µM), hits mostly cytotoxic | 400,000 tested, 3.4% active | AID 1347076; also: % is scaled to controls: 0 for no effect and ±100 for the full control effect; nearly all actives have a fitted effect of over 60% in size
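Luminescent ATP read-out (CellTiter-Glo, 10 min) measures survival of drug-selected KB-V1 MDR cells after 72 h, 37 degrees C compound exposure. Medium: phenol-red-free DMEM, 10% FBS. Values from fitted concentration-response curves.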
Starred values were filed as active, the others as inactive. Hits are enriched below; roughly 5.9% of the tested compounds scored in any of these assays. Calls follow the shape of the dose curve; as a rule, active = well fitted curve in the direction sought with a large enough effect; inconclusive = small, poorly fitted or top-dose-only effect, or another doubt; inactive = no such curve, though single readings can be large; an effect the other way counts as inactive or inconclusive. Potency is read from the fitted curve at half-maximal effect.

Screening CCC1C/C(=C\c2cc(OC)c(OC)cc2OC)C(=O)/C(=C/c2cc(OC)c(OC)cc2OC)C1 (stereo not given) returned TGFb SMAD3 inh inconclusive, ATXN viability inconclusive, HepG2 viability 8.9µM*, KB-3-1 cytotox inconclusive, ATXN2 expr inh inconclusive and KB-V1 MDR tox inactive.
For c1ccc(-c2cc(N3CCOCC3)nc3ccccc23)cc1 the results were TGFb SMAD3 inh 5%, ATXN viability inactive, HepG2 viability -22%, KB-3-1 cytotox inactive, ATXN2 expr inh -8% and KB-V1 MDR tox 21µM*.
For O=C(CN1C(=O)C2(SCC(=O)N2c2cccc(F)c2)c2ccccc21)NCc1ccccc1Cl (stereo not given) the results were TGFb SMAD3 inh -26%, ATXN viability inactive, HepG2 viability -37%, KB-3-1 cytotox inactive, ATXN2 expr inh -3% and KB-V1 MDR tox 6.5µM*.
COC(=O)c1ccc(COC(=O)C2CCN(S(=O)(=O)c3c(C)cc(C)cc3C)CC2)o1 was read as TGFb SMAD3 inh -16%, ATXN viability inactive, HepG2 viability -9%, KB-3-1 cytotox inactive and KB-V1 MDR tox inactive.
`COc1ccccc1-c1ccnc(-n2ncc(C(=O)N3CCN(C(C)C)CC3)c2-c2ccco2)n1` gave ATXN viability inactive.
Screening COc1ccc(CCNC(=O)C2CCN(S(=O)(=O)N3CCC(C)CC3)CC2)cc1OC returned TGFb SMAD3 inh 2%, ATXN viability inactive, HepG2 viability 1%, KB-3-1 cytotox inconclusive, ATXN2 expr inh 0% and KB-V1 MDR tox 21µM*.
Screening O=S(=O)(c1ccc(OCC(O)CNC23CC4CC(CC(C4)C2)C3)c(Cl)c1)N1CCOCC1 (stereo not given) returned TGFb SMAD3 inh inconclusive, ATXN viability inconclusive, HepG2 viability 13µM*, KB-3-1 cytotox inconclusive, ATXN2 expr inh inconclusive and KB-V1 MDR tox inconclusive.
For COc1ccccc1N1CCN(S(=O)(=O)c2ccc(-c3cc(C(F)(F)F)on3)s2)CC1 the results were TGFb SMAD3 inh -3% and HepG2 viability 1%.
For COc1ccc(C(=O)/C=C/c2cccs2)c(OC(=O)c2cccc([N+](=O)[O-])c2)c1 the results were TGFb SMAD3 inh 17%, ATXN viability inconclusive, HepG2 viability 3%, KB-3-1 cytotox 7.3µM*, ATXN2 expr inh 71% and KB-V1 MDR tox inactive.
For COc1ccc(-c2csc(N3CCN(C(=O)c4ccco4)CC3)n2)cc1 the results were TGFb SMAD3 inh -9%, ATXN viability inactive, HepG2 viability -40%, KB-3-1 cytotox inconclusive, ATXN2 expr inh inconclusive and KB-V1 MDR tox inactive.
Screening Cc1ccc(C(NC(=O)C2CCN(Cc3ccc(Oc4ccccc4)cc3)CC2)c2ccccn2)cc1 (stereo not given) returned TGFb SMAD3 inh inconclusive, ATXN viability inconclusive, HepG2 viability 11µM*, KB-3-1 cytotox inactive, ATXN2 expr inh inconclusive and KB-V1 MDR tox inactive.
For N#CC1=C(N)NC(SCc2ccccc2)=C(C#N)C12CCCCC2 the results were TGFb SMAD3 inh -15%, ATXN viability inconclusive, HepG2 viability -27%, KB-3-1 cytotox 23µM*, ATXN2 expr inh inconclusive and KB-V1 MDR tox inconclusive.
For Oc1ccc(N=Nc2nc(-c3ccccc3)c(-c3ccccc3)[nH]2)cc1 the results were TGFb SMAD3 inh -30%, ATXN viability 11µM*, HepG2 viability -28%, KB-3-1 cytotox inconclusive, ATXN2 expr inh 10% and KB-V1 MDR tox inconclusive.
`COc1ccc(C(=O)NC(=S)N2CCCCC2)cc1` gave TGFb SMAD3 inh -14%, ATXN viability inactive, HepG2 viability -2%, KB-3-1 cytotox inactive, ATXN2 expr inh 20% and KB-V1 MDR tox inactive.
`CCOc1ccccc1NC(=O)C(OC(=O)c1cnccn1)c1ccccc1` (stereo not given) gave TGFb SMAD3 inh -10%, ATXN viability inactive, HepG2 viability 2%, KB-3-1 cytotox inactive, ATXN2 expr inh -4% and KB-V1 MDR tox 18µM*.
For C=CCOc1ccc2c(=O)n(C)c3ccccc3c2c1 the results were TGFb SMAD3 inh -7% and HepG2 viability -6%.
Screening O=C(Nc1cccnc1)c1ccc(-c2ccccc2)cc1 returned TGFb SMAD3 inh -19%, ATXN viability inactive, HepG2 viability -5%, KB-3-1 cytotox inactive and KB-V1 MDR tox inactive.
`CCOc1ccc(C(=O)NCCc2sc(-c3ccc(OC)c(OC)c3)nc2C)cc1` gave TGFb SMAD3 inh 0%, ATXN viability inactive, HepG2 viability -1%, KB-3-1 cytotox inactive, ATXN2 expr inh 0% and KB-V1 MDR tox inconclusive.
For CC(C)CC1C(=O)N(Cc2cn(CCC3OCCO3)nn2)CCS(=O)(=O)N1Cc1ccc(-c2ccc(F)nc2)cc1 (stereo not given) the results were TGFb SMAD3 inh 11%, ATXN viability inconclusive, HepG2 viability 2%, KB-3-1 cytotox inactive, ATXN2 expr inh -30% and KB-V1 MDR tox inactive.
COc1ccc(C=C(C(=O)c2ccccc2)C(=O)c2ccccc2)cc1 was read as TGFb SMAD3 inh inconclusive, ATXN viability inactive, HepG2 viability 11µM*, KB-3-1 cytotox inconclusive, ATXN2 expr inh 75% and KB-V1 MDR tox inconclusive.
CC(C)n1cc(NC(=O)c2cc(-c3ccccc3)on2)cn1 was read as TGFb SMAD3 inh inconclusive, ATXN viability inactive, HepG2 viability -3%, KB-3-1 cytotox inconclusive, ATXN2 expr inh 30% and KB-V1 MDR tox 4.1µM*.
Screening O=C1/C(=C/c2ccc([N+](=O)[O-])cc2)C=C(c2ccccc2)N1c1ccccc1 returned TGFb SMAD3 inh -1%, ATXN viability inactive, HepG2 viability -10%, KB-3-1 cytotox inactive, ATXN2 expr inh -2% and KB-V1 MDR tox inactive.
Nc1c(Cl)ncnc1N/N=C/c1ccc(O)cc1 was read as TGFb SMAD3 inh -30%, ATXN viability inactive, HepG2 viability -23%, KB-3-1 cytotox inactive and KB-V1 MDR tox inconclusive.
Screening Cc1cc(SCC(=O)c2cccs2)nc2c(C)cccc12 returned TGFb SMAD3 inh -3%, ATXN viability inactive, HepG2 viability -13%, KB-3-1 cytotox inactive, ATXN2 expr inh 9% and KB-V1 MDR tox inconclusive.
Cc1cc(C)cc(NC(=O)Cc2noc3ccccc23)c1 was read as TGFb SMAD3 inh -12%, ATXN viability inactive, HepG2 viability -17%, KB-3-1 cytotox inconclusive, ATXN2 expr inh 22% and KB-V1 MDR tox inconclusive.
`Cc1nn(-c2ccccc2)c(Cl)c1C(=O)NCc1cccs1` gave TGFb SMAD3 inh -10%, ATXN viability inactive, HepG2 viability -1%, KB-3-1 cytotox inactive, ATXN2 expr inh 7% and KB-V1 MDR tox 15µM*.
COc1ccc(CN2CCC3(CCC(CNC(=O)c4ccnn4C)O3)CC2)c(C)c1C (stereo not given) was read as ATXN viability inactive.
Screening Fc1ccccc1CCNc1c2c(nc3ncnn13)CCCC2 returned TGFb SMAD3 inh -23%, ATXN viability inactive, HepG2 viability -4%, KB-3-1 cytotox inconclusive, ATXN2 expr inh -26% and KB-V1 MDR tox inactive.
